Assay [1] concerns HaCat. Description: Cytotoxic Profiling of Annotated Libraries Using Quantitative High-Throughput Screening (AID 1296008). Also: nearly all actives have a fitted effect of over 60% in size. As to conditions: Five cell lines viability, CellTiter-Glo ATP luminescence, 48-72 h; max response: active compounds read low. In outline:
(§1)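 Cytotoxicity was measured as CellTiter-Glo ATP luminescence, read after 10 min at room temperature. Compound treatment of the cells lasted 48 or 72 hr at 37 degrees Celsius in a qHTS format.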

In assay [2] the test system is NIH3T3. Described as above. As to conditions: Five cell lines viability, CellTiter-Glo ATP luminescence, 48-72 h; max response: active compounds read low. In outline:
as §1
A general note: In ATP-based viability assays light output follows the ATP content of the culture.

Assay [3] concerns HACAT. The assay can be described thus: qHTS assay to identify novel small-molecules to repurpose for Merkel cell carcinoma treatment (AID 1296009). Also: nearly all actives have a fitted effect of over 60% in size. Also: potency is read from the fitted curve at half-maximal effect. As to conditions: MCC and control cell lines, CellTiter-Glo viability, 72 h; at 44.8 µM (top of the series) unless noted. In a few lines:
(§2)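 Cell viability, measured as CellTiter-Glo luminescence, was normalized between DMSO and no-cell wells. The cells had been exposed to 8- or 11-point compound dilutions for 72 hr at 37 degree celsius.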

Assay [4] deals with HEK293T. The assay is described as above. As to conditions: MCC and control cell lines, CellTiter-Glo viability, 72 h; at 44.8 µM (top of the series) unless noted. In a few lines: as §2
Another assay deals with MCC-13. The assay is described as above. As to conditions: MCC and control cell lines, CellTiter-Glo viability, 72 h; series mostly up to 46 µM. In a few lines: as §2
A further assay relates to MCC-26. Described as above. As to conditions: MCC and control cell lines, CellTiter-Glo viability, 72 h; series mostly up to 46 µM. In outline:
as §2

The next assay has as its system MKL-1. The description is as above. As to conditions: MCC and control cell lines, CellTiter-Glo viability, 72 h; series mostly up to 46 µM. In a few lines: as §2
In the next assay the test system is MKL-2. Described as above. As to conditions: MCC and control cell lines, CellTiter-Glo viability, 72 h; series mostly up to 46 µM. In outline: as §2
The test system of assay [5] is NIH3T3. Described as above. As to conditions: MCC and control cell lines, CellTiter-Glo viability, 72 h; at 44.8 µM (top of the series) unless noted. In outline:
as §2

For a further assay, the system named is UISO. Described as above. As to conditions: MCC and control cell lines, CellTiter-Glo viability, 72 h; series mostly up to 46 µM. In outline:
as §2

In a further assay the test system is WaGa. Described as above. As to conditions: MCC and control cell lines, CellTiter-Glo viability, 72 h; series mostly up to 46 µM. In outline:
as §2

In the next assay the test system is C33A. Description: Primary qHTS to identify gynecologic anti-cancer compounds using libraries of approved drugs and bioactive compounds (AID 1345084). Also: nearly all actives have a fitted effect of over 55% in size. Also: potency is read from the fitted curve at half-maximal effect. As to conditions: Gynecologic cancer cell panel viability, ATPlite luminescence, 48 h; series mostly up to 57.5 µM. In outline: (§3)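 Cell viability after 48 h drug treatment, ATPlite luminescence readout; five doses.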
In general terms: Quantitative high-throughput screening tests each substance at several concentrations.

The next assay concerns CAOV3. Described as above. As to conditions: Gynecologic cancer cell panel viability, ATPlite luminescence, 48 h; series mostly up to 57.5 µM. In a few lines:
as §3

The subject of another assay is CASKI. Described as above. As to conditions: Gynecologic cancer cell panel viability, ATPlite luminescence, 48 h; series mostly up to 57.5 µM. In a few lines: as §3
For a further assay, the system named is Es-2. The description is as above. As to conditions: Gynecologic cancer cell panel viability, ATPlite luminescence, 48 h; series mostly up to 57.5 µM. In outline:
as §3

For another assay, the system named is HeLa. The description is as above. As to conditions: Gynecologic cancer cell panel viability, ATPlite luminescence, 48 h; series mostly up to 57.5 µM. In outline:
as §3

Assay [6] concerns Hek293T. The description is as above. As to conditions: Gynecologic cancer cell panel viability, ATPlite luminescence, 48 h, control line for the selectivity index; series mostly up to 57.5 µM. In a few lines: as §3
A further assay relates to JEG-3. The description is as above. As to conditions: Gynecologic cancer cell panel viability, ATPlite luminescence, 48 h; series mostly up to 57.5 µM. In outline: as §3
The next assay deals with OV90. The assay is described as above. As to conditions: Gynecologic cancer cell panel viability, ATPlite luminescence, 48 h; series mostly up to 57.5 µM. In outline: as §3
The subject of another assay is KB-3-1. The assay can be described thus: Cytotoxic Profiling of Annotated Libraries Using Quantitative High-Throughput Screening (AID 1296008). Also: nearly all actives have a fitted effect of over 60% in size. As to conditions: Five cell lines viability, CellTiter-Glo ATP luminescence, 48-72 h; max response: active compounds read low. In a few lines:
as §1

Results filed as inconclusive are left out. Unmarked numbers belong to inactive results. Activity calls are given as the source filed them. Calls follow the shape of the dose curve; as a rule, active = well fitted curve in the direction sought with a large enough effect; inconclusive = small, poorly fitted or top-dose-only effect, or another doubt; inactive = no such curve, though single readings can be large; an effect the other way counts as inactive or inconclusive.
% is scaled to controls: 0 for no effect and ±100 for the full control effect.

As for `COc1ccc(/C(C)=C/C(=O)O)c(OC)c1`, the molecule was classed as inactive in the assay on HaCat [1], with NIH3T3 [2], in the assay on HACAT [3], in the assay on HEK293T [4] and in the assay with NIH3T3 [5]. Besides, the Potency result in the assay on MCC-13, in the assay on MCC-26, in the assay on MKL-1, in the assay on MKL-2, with UISO and in the assay on WaGa was “inactive” in each case. In addition, the Potency entry in the assay on C33A, with CAOV3, in the assay with CASKI, in the assay on Es-2, in the assay on HeLa and in the assay on Hek293T [6] was “inactive” each time. The Potency entry in the assay on JEG-3 and with OV90 was “inactive” throughout.

For the molecule `Nc1cccc2c(N)cccc12`, the result in the assay with HaCat [1] was inactive. The max response with KB-3-1 was 15.8%. Besides, in the assay on HACAT [3], the outcome was “inactive [at 92 µM]”. Besides, the Potency in the assay with MCC-13 was 38.6 µM (active); with MKL-1, 6.11 µM (active); in the assay with MKL-2, 1.93 µM (active); in the assay with UISO, 10.9 µM (active); with WaGa, 19.3 µM (active); in the assay with OV90 it was 20 µM (active). The Potency entry with Es-2, in the assay with HeLa and in the assay with Hek293T [6] was “inactive” throughout.

As for `C=CC[N+]1([C@H]2C[C@H]3[C@@H]4CC[C@H]5C[C@H](OC(C)=O)[C@@H](N6CCCCC6)C[C@]5(C)[C@H]4CC[C@]3(C)[C@H]2OC(=O)CC)CCCCC1`, the max response in the assay with HaCat [1] is 4.73%; with NIH3T3 [2], -0.979%. Also, the molecule was classed as inactive with KB-3-1. The Potency result with MCC-13, in the assay with MCC-26, in the assay with MKL-1, in the assay with UISO, in the assay with WaGa and with C33A was “inactive” in each case. Also, the Potency result in the assay on CAOV3, in the assay with CASKI, with Es-2, with HeLa, with Hek293T [6] and in the assay with JEG-3 was “inactive” in each case.

`CN1CCC(N(Cc2cccs2)c2ccccc2)CC1`: the max response in the assay with HaCat [1] was -4.44%; in the assay with KB-3-1, -11.3%; with NIH3T3 [2], -5.48%. Moreover, the Potency result in the assay on MCC-13, in the assay on MCC-26, with MKL-1, in the assay on MKL-2, with WaGa and in the assay on C33A was “inactive” in each case. In addition, the Potency entry with CAOV3, with CASKI, with Es-2, in the assay on HeLa, with Hek293T [6] and with JEG-3 was “inactive” each time.

As for `CCOC(=O)Cn1cccc1-c1nc(-c2ccc(OC)cc2)c(-c2ccc(OC)cc2)s1`, the max response with HaCat [1] is -29.1%; in the assay with KB-3-1, 5.97%. Besides, the molecule was classed as inactive with NIH3T3 [2] and in the assay with NIH3T3 [5]. For the same molecule, the Potency entry in the assay on MCC-13, with MCC-26, in the assay on UISO, in the assay on WaGa, with C33A and with CAOV3 was “inactive” in each case. Further, the Potency entry in the assay on CASKI, in the assay with Es-2, in the assay with HeLa, in the assay on Hek293T [6], with JEG-3 and in the assay with OV90 was “inactive” in each case.

Regarding `O=C(O)Cc1ccc(OCCNC[C@H](O)c2ccccc2)cc1`, the max response in the assay with HaCat [1] is 2.67%; in the assay with KB-3-1, -1.64%; with NIH3T3 [2], 0.971%. In addition, the Potency entry with MCC-13, with C33A, in the assay with CAOV3, with CASKI, with Es-2 and in the assay on HeLa was “inactive” each time. Also, the Potency result with Hek293T [6], in the assay on JEG-3 and in the assay with OV90 was “inactive” throughout.

With `NS(=O)(=O)c1ccc(N2CCCCS2(=O)=O)cc1`, the molecule was called inactive with HaCat [1], with NIH3T3 [2], with HACAT [3], in the assay on HEK293T [4] and in the assay on NIH3T3 [5]. Also, the Potency result in the assay with MCC-13, in the assay with MCC-26, in the assay on MKL-1, with MKL-2, in the assay with UISO and with WaGa was “inactive” throughout. For the same molecule, the Potency entry with C33A, in the assay with CAOV3, in the assay on CASKI, with Es-2, in the assay with HeLa and in the assay with Hek293T [6] was “inactive” in each case. For the same molecule, the Potency result with JEG-3 and with OV90 was “inactive” in each case.

For the molecule `CC(C)OC(=O)c1cc2c(OCC(O)CNC(C)(C)C)cccc2[nH]1` (configuration not stated), the max response is -9.3% in the assay with HaCat [1] and -5.12% in the assay with KB-3-1. In addition, the Potency entry in the assay with MCC-13, in the assay with MCC-26, in the assay on MKL-1, in the assay on MKL-2, in the assay with UISO and in the assay on WaGa was “inactive” in each case. For the same molecule, the Potency result in the assay with C33A, in the assay with CASKI, with Es-2 and in the assay on JEG-3 was “inactive” each time.

As for `Brc1ccc([C@H]2CN3CCSC3=N2)cc1`, the max response in the assay on HaCat [1] was -7.1%; in the assay on KB-3-1, 5.27%. Also, the molecule was classed as inactive with NIH3T3 [2] and with NIH3T3 [5]. Moreover, the Potency entry in the assay on C33A, in the assay with CAOV3, in the assay on CASKI, in the assay with Es-2, in the assay on HeLa and in the assay with Hek293T [6] was “inactive” in each case. In addition, the Potency result with JEG-3 and with OV90 was “inactive” each time.

These data come from PubChem BioAssay (NCATS).
